Assay outcomes as filed in PubChem BioAssay.
BoNT-F LC inh – blocks Botulinum neurotoxin F light chain protease. hit rate 0.22% among 360,000. Multiplex microsphere protease cleavage assay, flow cytometry. inhibition, % at 10 µM. AID 588497; in the data active = inhibition above about 35%, passing the limit was not always enough; inconclusive = no clear call, values can overlap the other calls; note: plate controls were buffer without enzyme for full effect and enzyme alone for no effect
BoNT-A LC inh2 – BoNT A light chain protease inhibition; multiplex microsphere protease substrate cleavage, flow cytometry; inhibition, % at 10 µM; hit rate 0.17% among 360,000; note: plate controls were buffer without enzyme for full effect and enzyme alone for no effect
Bead autofluor – compound fluorescence in toxin protease inhibitor counterscreen. hit rate 3.1% among 360,000. compound autofluorescence counterscreen, microsphere flow cytometry; stronger effect = higher value. fluorescence intensity (no concentration beside the values); in the data active = fluorescence intensity above about 16000; inconclusive = no clear call, values can overlap the other calls
Anthrax LF inh2 – inhibitors of Bacillus anthracis lethal factor protease; P15917; multiplex microsphere protease cleavage assay, LF; inhibition, % at 10 µM; hit rate 0.12% among 360,000; AID 588501; note: plate controls were buffer without enzyme for full effect and enzyme alone for no effect
FBA Mtb inh – inhibits M. tuberculosis FBA enzyme; inhibition, % at 1 µM; P9WQA3; hit rate 2.3% among 360,000; purified M. tuberculosis FBA, fluorescence read-out; in the data active = inhibition above about 27%;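 note: 0% = vehicle and 100% = reference inhibitor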
GDH-TPI inh – inhibits GDH-TPI coupling enzymes, artifact for Mtb FBA screen. hit rate 1.2% among 360,000. inhibition, % at 4.8 µM. AID 588335. GDH-TPI coupled enzyme counterscreen, NADH absorbance; in the data active = inhibition above about 30%;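 note: 0% = DMSO wells and 100% = wells lacking the enzyme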
* = called active by the depositor; u = inconclusive; x = no result shown; + = active, no number. An excerpt weighted towards active compounds, which were near 6.7% of everything screened. Cut-off read from the data, not from the text of the source, unless noted: active = inhibition above about 30%; inconclusive = no clear call, values can overlap the other calls; inactive = below that.

SMILES	BoNT-F LC inh	BoNT-A LC inh2	Bead autofluor	Anthrax LF inh2	FBA Mtb inh	GDH-TPI inh
CCCC(=O)Nc1nnc(/C=C/c2ccccc2)s1	x	x	x	x	19.2	25.6
COc1ccccc1OCC(=O)Nc1ccc(Cl)cc1	-4.4	u	23170*	-1.9	-1.9	-4.1
CCOc1ccc(Nc2nc(N)nc(CN(C)C3CCCCC3)n2)cc1	3.1	-0.1	10763	-0.2	1.7	7.4
CCOC(=O)C1CCN(C(=O)CCS(=O)(=O)c2ccc3c(c2)CCN3C(C)=O)CC1	-11.3	0.5	3978	-2.9	-2.4	9.9
O=C(O)CSc1ccc(Oc2ccc(SCC(=O)O)cc2)cc1	-2.5	-1.2	4884	3.1	5.2	-1.9
N#Cc1c(-c2ccco2)cc(-c2ccc(F)cc2)nc1N	-1.3	2.6	5915	-1.2	153.5*	16.1
CC(=O)c1cc2c(cc1NS(=O)(=O)c1ccc(C)cc1)OCO2	5.0	8.7	20111*	-10.8	-0.4	5.0
Cc1nn(C)cc1/C=C/C(=O)c1cccs1	1.2	0.7	9107	-5.7	6.1	28.4
COc1ccc(/C=N/NC(=O)C(=O)Nc2ccccn2)cc1OC	-0.5	-0.5	3226	2.0	-2.2	42.9*
COc1ccc(NC(=O)c2oc3ccccc3c2NC(=O)C2CC2)cc1	4.9	4.3	20675*	1.0	0.8	20.8
CC1CN(S(=O)(=O)c2ccc(Cl)c(C(F)(F)F)c2)CC(C)O1 (stereo not drawn)	-2.9	u	16300*	2.0	1.5	17.3
CCOc1cccc(-c2nnc3sc(-c4cc(OC)c(OC)c(OC)c4)nn23)c1	-8.6	-0.2	11659	-0.1	-0.2	5.4
COc1ccc(/C=C(\NC(=O)c2cccs2)C(=O)NN)cc1OC	7.3	1.9	3764	11.9	-0.3	38.2*
Cc1ccc(C(=O)/C=C/c2cn(CN3CCN(C)CC3)c3ccccc23)cc1	-2.4	1.2	22519*	0.6	4.0	5.6
OC(COc1ccc2cc(Br)ccc2c1)CN1CCCC1 (stereo not drawn)	-5.3	-3.4	23249*	-4.2	0.3	12.4
CC(C)NCC(O)COCc1ccc(Cl)cc1 (stereo not drawn)	4.1	0.1	12662	-0.6	2.4	13.3
COC(=O)C1=CN(C)C=C(C(=O)OC)C1c1ccc(O)c(OC)c1	-6.3	u	23196*	-5.7	2.4	-5.8
O=C(Nc1ncnc2sc3c(c12)CCCCC3)c1ccc(F)cc1	-10.0	0.0	4268	-12.3	2.5	-0.9
COc1ccc(F)cc1C(=O)C1CCCN(Cc2c(C)n(C)n(-c3ccccc3)c2=O)C1 (stereo not drawn)	-10.1	-1.8	2743	-2.2	4.7	-0.3
COc1ccc(NC(=O)CN2CCN(CC(=O)Nc3ccccc3Cl)CC2)c(OC)c1	1.0	3.5	22552*	-1.1	0.4	6.3
Cc1cc(C=C2C(=O)N(C)C(=S)N(C)C2=O)c(C)n1-c1ccncc1	x	x	x	x	-2.9	10.7
COc1ccc(NC(=O)c2oc3cc(C)c(C)cc3c2C)c(OC)c1	-79.3	-4.6	4751	1.9	2.8	5.7
CCOc1ccc(NC(=O)N2CCc3ccccc3C2)cc1	3.6	-0.9	6554	1.9	3.2	5.2
CSc1ccc(C(=S)N2CCN(C(c3ccccc3)c3ccccc3)CC2)cc1	-5.1	-2.3	25174*	-2.4	-1.3	-2.5
O=C(/C=C/c1cccs1)Nc1nc(-c2ccccc2)cs1	1.5	0.9	22955*	-3.7	1.0	9.8
SMILES	BoNT-F LC inh	BoNT-A LC inh2	Bead autofluor	Anthrax LF inh2	FBA Mtb inh	GDH-TPI inh
O=C(Cn1c(=O)oc2ccc(Cl)cc21)NC1CCCCC1	5.1	-0.6	5181	0.3	-0.9	-6.7
COC(=O)c1coc(-c2ccc(OC)cc2)c1C(=O)OC	4.9	0.0	2757	-1.7	10.5	2.0
O=C(N/N=C/c1cn[nH]c1-c1ccc(F)cc1)c1ccncc1	-10.7	-1.2	9762	-6.8	-2.4	11.9
COc1ccccc1NC(=O)CN1CCN(Cc2ccccc2)CC1	-4.8	-1.5	16872*	-5.1	-3.7	4.1
Nc1ccc(Cl)c(-c2nc3ncccc3o2)c1	-8.0	-0.8	2951	-5.1	0.5	12.4
COC(=O)c1ccccc1NC(=O)N1CCN(c2ccc(F)cc2)CC1	-3.8	-0.2	4459	-1.8	0.4	-2.5
COc1ccccc1N(CN1CCCC1=O)C(=O)c1c(F)cccc1Cl	-2.4	u	u	-6.8	0.2	3.4
O=C(Nc1cccc([N+](=O)[O-])c1)C1C2CCCCC21 (stereo not drawn)	-3.3	-2.8	3454	-8.5	-3.0	-14.5
CCN(CC)c1ccc(C=N/C(C#N)=C(\N)C#N)cc1	-7.9	3.5	17577*	-3.8	0.1	26.8
COc1ccc(-c2csc(NC(=O)c3cccc(N4C(=O)CCC4=O)c3)n2)cc1C	3.4	-2.2	6313	-0.9	1.8	20.7
CCOc1ccccc1NC(=O)Cn1nnc(C(=O)NCCc2ccc(OCC)c(OCC)c2)c1N	0.1	-0.9	4421	3.1	0.6	13.9
O=C(O)c1ccc(S(=O)(=O)Nc2ccc3c(c2)OCCO3)cc1	u	-3.8	3498	31.2*	-3.3	-6.6
CN(C(=O)C1CCOC1)c1nnc(-c2ccncc2)s1 (stereo not drawn)	-1.9	0.6	3468	1.3	15.7	15.5
CS(=O)(=O)c1ccc2nc(NC(=O)c3ccc(Cn4cc(Br)cn4)o3)sc2c1	13.2	2.8	5296	0.4	17.9	31.3*
CCOC(=O)/C=C1\CC(=O)Nc2cc(C)c(C)cc2N1	-2.2	-2.4	20731*	-0.6	-1.4	3.1
Cc1ccc(/C=C/C(=O)OCC(=O)NCCN2C(=O)CSC2=O)cc1	5.4	0.2	4090	0.3	0.9	-0.6
CCCCCc1c(C)c(C#N)c2nc3ccccc3n2c1-n1ccnc1C	0.3	0.5	8645	6.5	-4.3	8.9
O=C(c1ccco1)N1CCCSC1=Nc1ccccc1	-2.6	-1.1	21959*	-2.3	-3.5	15.8
COc1ccc(C(=O)CSc2nnc(CCc3ccccc3)n2-c2ccccc2)cc1	-3.8	-1.9	24111*	-1.0	-1.2	-6.8
O=C(CSc1nnc(-c2cc3ccccc3cc2O)n1Cc1ccco1)N1CCc2ccccc2C1	-7.1	0.1	11125	-0.7	4.8	5.8
COc1ccc2[nH]c(C(=O)Nc3ccc(F)cc3Br)cc2c1	u	5.8	3100	-4.7	5.8	32.4*
Cc1cc(N2CCC(C)CC2)c(F)cc1[N+](=O)[O-]	-1.8	-0.7	24078*	1.3	2.7	-6.4
O=C(NC1CC1)c1cc(Cl)nc2ccccc12	13.3	4.3	4220	-3.7	4.5	-0.7
COc1ccc(C2CC(c3ccc(Cl)cc3)=NN2c2ccc(S(N)(=O)=O)cc2)cc1 (stereo not drawn)	-2.3	-0.1	3590	-1.0	+	6.2
CC(=O)c1ccc(N2CCN(C(=O)C3CCC3)CC2)cc1	-17.5	-1.4	12358	-1.5	-0.3	44.5*
